A selection: hits, their analogues and other compounds. The true share with any hit is near 3.5%.
Bead autofluor: flagged as autofluorescent in microsphere protease counterscreen | compound autofluorescence counterscreen, microsphere flow cytometry; hits give high values | fluorescence intensity (test concentration not listed) | actives 3.1% (n = 360,000); in the data active = fluorescence intensity above about 16000; inconclusive = no clear call, values can overlap the other calls
Vc quorum ag: inducers of Vibrio cholerae quorum light production without autoinducers, primary screen, BH1578 luxS cqsA deficient, single point; actives 0.16% (n = 350,000); AID 588436, 2011; V. cholerae BH1578 lux reporter, luminescence, 6 h; activation, % at 18.7 µM; in the data active = activation mostly above about 9.7%, no sharp cut-off; inconclusive = no clear call, values can overlap the other calls; inactive = mostly below about 3.7%
Anthrax LF prot: Bacillus anthracis LF protease inhibitors, primary screen, biochemical, multiplex microsphere, MLPCN library. Lethal factor (Bacillus anthracis), P15917. multiplex microsphere protease cleavage assay. inhibition, % at 10 µM. actives 0.12% (n = 360,000). AID 588501, 2011; also: plate controls were buffer without enzyme for full effect and enzyme alone for no effect
Target sequence (P15917 whole entry, looked up): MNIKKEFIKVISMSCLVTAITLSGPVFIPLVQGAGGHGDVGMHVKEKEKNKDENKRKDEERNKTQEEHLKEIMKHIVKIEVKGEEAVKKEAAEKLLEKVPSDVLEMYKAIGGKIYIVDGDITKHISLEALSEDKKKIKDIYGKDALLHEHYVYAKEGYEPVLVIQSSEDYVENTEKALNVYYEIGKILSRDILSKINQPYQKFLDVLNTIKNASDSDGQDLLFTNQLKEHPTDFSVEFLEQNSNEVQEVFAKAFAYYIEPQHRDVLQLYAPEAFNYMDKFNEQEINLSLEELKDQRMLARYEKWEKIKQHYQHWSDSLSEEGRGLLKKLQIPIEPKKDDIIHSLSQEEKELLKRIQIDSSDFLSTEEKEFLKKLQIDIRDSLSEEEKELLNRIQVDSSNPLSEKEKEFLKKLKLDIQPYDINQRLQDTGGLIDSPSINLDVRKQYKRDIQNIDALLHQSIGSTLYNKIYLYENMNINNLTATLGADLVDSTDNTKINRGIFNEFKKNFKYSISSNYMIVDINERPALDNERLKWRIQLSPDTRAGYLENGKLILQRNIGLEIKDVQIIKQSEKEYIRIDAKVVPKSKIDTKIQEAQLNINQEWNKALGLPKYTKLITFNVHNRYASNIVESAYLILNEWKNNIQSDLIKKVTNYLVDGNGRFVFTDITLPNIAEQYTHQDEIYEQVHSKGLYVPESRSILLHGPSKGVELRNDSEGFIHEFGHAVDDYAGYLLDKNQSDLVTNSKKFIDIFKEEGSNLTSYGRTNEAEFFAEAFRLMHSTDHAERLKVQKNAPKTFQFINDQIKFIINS
BoNT-F LC inh: BoNT/F light chain protease inhibitors, primary screen, biochemical, flow cytometry, MLPCN library; Botulinum neurotoxin type F light chain protease (Clostridium botulinum); Multiplex microsphere protease cleavage assay; inhibition, % at 10 µM; actives 0.22% (n = 360,000); in the data active = inhibition above about 35%, passing the limit was not always enough; inconclusive = no clear call, values can overlap the other calls; also: plate controls were buffer without enzyme for full effect and enzyme alone for no effect
BoNT-A LC inh2: BoNT/A light chain protease inhibitors, primary screen, biochemical, flow cytometry, MLPCN library | Botulinum neurotoxin type A light chain protease (Clostridium botulinum A str. ATCC 3502) | multiplex microsphere protease substrate cleavage | inhibition, % at 10 µM | actives 0.17% (n = 360,000) | AID 588499, 2011; also: plate controls were buffer without enzyme for full effect and enzyme alone for no effect
Active calls of the source: *; i = inactive; ? = inconclusive. Rule as the data show it, unless noted: active = inhibition above about 30%; inconclusive = no clear call, values can overlap the other calls; inactive = below that.

SMILES	Bead autofluor	Vc quorum ag	Anthrax LF prot	BoNT-F LC inh	BoNT-A LC inh2
OC(c1ccc(CN2CCCCC2)cc1)c1ncc(-c2ccccc2)[nH]1 (stereo unspecified)	3644	i	5	6	0
Cc1cccc2cc(C#N)c(NCCCn3ccnc3)nc12	19585*	i	5	1	3
O=C1CN(C(=O)COC(=O)Cc2ccsc2)c2ccccc2N1	23072*	i	-2	-4	?
O=C(Nc1ccc(F)cc1)/C(=C1/CCCCCN1)[N+](=O)[O-]	4526	0	3	1	1
CC(NC(=O)C1CCC(CNS(=O)(=O)c2ccc3c(c2)C(C)(C)C(=O)N3C)CC1)c1ccccc1 (stereo unspecified)	5220	0	-5	-12	0
COc1ccc(OC)c(-c2cc(C(=O)Nc3ccc(F)cc3F)no2)c1	4025	0	-1	1	0
COc1ccc(CN(C)CC(=O)Nc2cccc(S(=O)(=O)N(C)c3ccccc3)c2)c(OC)c1	3713	i	-7	1	0
COc1ccc(Cl)cc1N1C(=O)CC(N2CCN(S(=O)(=O)c3ccccc3F)CC2)C1=O (stereo unspecified)	3695	5	0	-3	0
FC(F)(F)c1cc(-c2ccco2)nc(-n2nc(C(F)(F)F)cc2C2CC2)n1	20606*	-3	-5	6	6
CC(C)Sc1ncnc2c1oc1ccccc12	23211*	0	-1	0	0
CCNc1cc(N2CCN(C)CC2)ccc1[N+](=O)[O-]	4115	0	-2	-4	0
CC(=O)Nc1ccccc1OCC(=O)N(Cc1ccccc1)C(C)C	1959	0	2	-1	0
CCOc1ccc(OCCCC(=O)O)cc1	20482*	i	-2	-1	0
NS(=O)(=O)c1cc(C(=O)N2CCc3ccccc32)c(Cl)cc1Cl	18762*	-5	-4	1	3
CCC(=NCCN1CCOCC1)c1c(O)n(C2CCCCC2)c(=O)[nH]c1=O	5537	0	-2	9	1
O=C1NC(c2ccccc2)=C(c2nc3ccccc3s2)C(c2ccc(O)cc2)N1 (stereo unspecified)	21586*	2	-5	2	2
CC1(C(=O)O)CCC(C(=O)Nc2ccccc2)C1(C)C (stereo unspecified)	4253	-1	-10	-2	0
O=C(CCN1C(=O)c2ccccc2C1=O)Nc1sc2c(c1C(=O)NCc1ccco1)CCCC2	23594*	i	-10	-6	?
Cn1c(CSc2nc3ccccc3s2)nc2ccccc21	22150*	i	-3	-5	-3
O=C(NN1CC(C(=O)OCc2ccc(Cl)cc2Cl)CC1=O)c1ccccc1 (stereo unspecified)	5520	0	2	1	1
CCOc1cc(NC(=S)Nc2ccccc2OC)c(OCC)cc1NC(=O)c1ccccc1C	16184*	-3	-5	-2	1
O=C(/C=C/c1ccc(Cl)c(Cl)c1)NCc1ccco1	2025	0	2	35*	3
COC(=O)Nc1sc2c(c1C(=O)NCc1ccco1)CCCC2	17349*	i	-15	4	5
O=C(CCN1C(=O)/C(=C/c2cccc(Br)c2)SC1=S)NNC(=O)c1cccnc1	16764*	i	-3	-4	-1
CC(C)Cc1nnc(NC(=O)c2cc(-c3ccccc3)nc3ccccc23)s1	16445*	i	-1	-2	-1
SMILES	Bead autofluor	Vc quorum ag	Anthrax LF prot	BoNT-F LC inh	BoNT-A LC inh2
COc1ccc(-n2c(O)c(C(C)=NCC3CCCO3)c(=O)[nH]c2=O)cc1 (stereo unspecified)	4409	0	-9	7	0
NNC(=O)[C@H](Cc1ccccc1)NC(=O)NCCc1ccccc1	3997	-1	2	-6	0
NS(=O)(=O)c1ccc(CNC(=O)/C=C/c2cccc([N+](=O)[O-])c2)cc1	19057*	i	-23	-66	-16
O=C1OC(Nc2ncccn2)c2ccccc21 (stereo unspecified)	9583	-1	-4	5	1
COc1ccc(-n2c(SC)nc3sc4c(c3c2=O)CCN(C)C4)cc1	3666	-1	-13	-17	12
O=C(CSc1nc(O)c(Cc2ccccc2)c(=O)[nH]1)Nc1ccccc1	?	0	-3	5	?
Cc1cc2cc(CNC(=O)c3ccco3)ccc2n1C	4270	i	-18	-57	28
Cc1ccc2c(c1)CCCN2C(=O)c1cc2ccccc2oc1=O	16268*	0	-3	0	?
CC(C)N(C1=CC(=O)OC12CCCCC2)C(C)C	4461	-1	20	?	0
O=C(/C=C/c1ccc(-c2ccccc2[N+](=O)[O-])o1)c1ccc(Br)cc1	21485*	-2	22	7	?
CCCCC(CC)C1OCC(CN2CCCCC2)O1 (stereo unspecified)	4297	-1	-10	?	-8
Cc1ccc(C)c(NC(=O)c2nnn(Cc3ccccc3C)c2N)c1	23851*	i	-2	-3	-1
CCOC(=O)c1c(NC(=O)COC(=O)C2CCC2)sc(C(=O)N(C)C)c1C	7915	i	0	-13	-8
CC(=O)c1ccc(NC(=O)CSC(C)C)cc1	22011*	0	0	2	0
O=S(=O)(Cc1ccccc1)N1CCc2ccccc2C1	26161*	i	-2	-5	?
CCC(CC)c1nnc(NC(=O)Oc2ccccc2)s1	5722	i	7	42*	4
CCCC(=O)N1CCN(C2=NS(=O)(=O)c3ccccc32)CC1	23423*	3	-4	-6	?
COc1ccc(-c2c(S(=O)(=O)c3ccccc3)cnn2-c2ccccc2)cc1	21873*	-2	-2	-1	1
COc1ccc(CCCc2nnc(SCC(=O)N/N=C\c3ccc(O)c(OC)c3)o2)cc1C	2684	-1	-1	-6	-1
C=CCN1C(=O)/C(=C\C=C2\N(C)c3ccccc3C2(C)C)SC1=S	4733	0	23	10	41*
CC(C)(C)P(=O)(CO)c1ccccc1 (stereo unspecified)	19072*	i	-3	2	3
COc1ccc(C2SCC(=O)Nc3c2c(C)nn3C2CCOC(C)(C)C2)cc1OC (stereo unspecified)	23587*	i	-3	-2	?
CC1(C)Cc2nc3sc4c(=O)n(CC(=O)NCc5ccccc5)cnc4c3cc2CO1	16709*	i	0	-3	-1
Cc1ccc(S(=O)(=O)NCCc2cn3nc(C)c(C)nc3n2)cc1C	5492	-2	2	-2	0
Clc1cccc(-c2nc(NCc3cccnc3)c3ccccc3n2)c1	17205*	0	-14	14	14
COc1c(-c2ccc([N+](=O)[O-])cc2[N+](=O)[O-])c(=O)n(C)c(=O)n1C	3701	1	0	1	4

Compound activity as filed in PubChem BioAssay.
